These results are taken from PubChem BioAssay AID602413 (Johns Hopkins Ion Channel Center, 2012).

Out of some 1,200 compounds screened, about 150 (12%) were called active.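 The calls were made as follows: active = ratio at least 3 SD above the weak peptide control, stable starting fluorescence, no direct agonism earlier; inactive = the rest.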 Many of the other results were omitted from the sample, so actives are more common in it than they were.

For the test, the target named is Mas-related G-protein coupled receptor member X1 (Homo sapiens) (UniProt Q96LB2). Put plainly: MrgX1 positive allosteric modulators, duplicate retest, confirmation, HEK293 cells, Fluo-4 calcium flux (AID 602413).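 Also: compound followed by low BAM8-22 agonist challenge near EC20.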 To be noted: MrgX1-HEK293, Fluo-4 calcium fluorescence, FDSS; at 10 µM; stronger effect = higher value. On the technique in general: A change in cytosolic calcium serves as a functional read-out for many receptors and channels.
Sequence of Mas-related G-protein coupled receptor member X1 (Homo sapiens) (Q96LB2 whole entry, looked up): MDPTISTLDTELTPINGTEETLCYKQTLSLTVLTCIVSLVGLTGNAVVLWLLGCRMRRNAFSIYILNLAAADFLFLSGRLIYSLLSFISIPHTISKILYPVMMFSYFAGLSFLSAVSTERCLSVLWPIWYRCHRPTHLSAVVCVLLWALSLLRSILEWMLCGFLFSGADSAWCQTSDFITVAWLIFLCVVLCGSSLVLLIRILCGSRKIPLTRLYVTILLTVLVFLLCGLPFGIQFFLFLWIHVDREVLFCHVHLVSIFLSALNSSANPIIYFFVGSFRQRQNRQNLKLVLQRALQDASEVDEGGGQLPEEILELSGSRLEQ
As to `C=CCN1C(=O)C2(C(C(=O)OCC)=C(N)Oc3c2c(=O)oc2ccccc32)c2ccccc21` (stereo unspecified), the activation (ratio percentage) is 29.5% (active).
